Anesthetic bind: candidate novel general anesthetic via apoferritin binding | apoferritin/1-aminoanthracene competitive binding, fluorescence | Potency, µM (series often up to 77.5 µM), without a hit: top-dose activity change, negative = displacement, usual class: inhibitors | 350,000 compounds, 0.074% hits; note: potency is the fitted concentration of half-maximal effect; % is set by controls: 0 for no effect and ±100 for the full control effect; nearly all actives have a fitted effect of over 20% in size
Target sequence (P02791 2-175 limits assumed): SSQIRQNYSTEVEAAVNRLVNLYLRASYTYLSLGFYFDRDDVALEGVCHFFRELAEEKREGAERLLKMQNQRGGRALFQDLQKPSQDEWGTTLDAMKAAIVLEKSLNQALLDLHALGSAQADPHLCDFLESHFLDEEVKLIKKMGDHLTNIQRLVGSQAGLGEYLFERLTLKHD
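Horse-spleen apoferritin (10 uM) in 50% saturated 1-aminoanthracene in PBS was incubated 10 min at room temperature with compound. Fluorescence (ex 380, em 535 nm) was normalized to free and bound 1-AMA, with concentration-response fitted by a four-parameter Hill equation.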
mIDH1 inhibitor: blocks human mutant IDH1 R132H enzyme. 390,000 compounds, 0.093% hits. IDH1-R132H enzyme, NADPH consumption, diaphorase/resazurin fluorescence. O75874. Potency, µM (titrated, usually from 76.6 µM), for inactives: at the highest dose activity change, negative = inhibition, usual class: inhibitors. AID 602179; note: potency is the fitted concentration of half-maximal effect; % is set by controls: 0 for no effect and ±100 for the full control effect; nearly all actives have a fitted effect of over 65% in size
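IDH1-R132H (0.5 ug/mL dispensed) in pH 7.5 Tris buffer was preincubated 30 min with compound, then given a substrate mix of 0.016 mM NADPH and 2 mM alpha-KG for 80 min at room temperature; remaining NADPH was read by diaphorase/resazurin fluorescence.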
ERG-DNA inh: ERG Ets/DNA interaction inhibition. P11308. fluorescence polarization, His-ERG Ets domain / labelled DNA. Potency, µM (top dose mostly 76.9 µM), for inactives: at the highest dose FP activity, negative = inhibition, most hits filed as inhibitors. 370,000 compounds, 0.028% hits. AID 624246; active = well fitted inhibition curve with a large enough effect in the polarisation, with a control signal flat; inconclusive = small, poorly fitted or top-dose-only effect, or effect the other way, or a change in a side signal; inactive = no such curve, though single readings can be large or run the other way; the % refers to the polarisation;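 note: polarization taken with two DNA probes labelled with fluorescein and Texas red; potency is the fitted concentration of half-maximal effect; % of control where 0% means no effect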
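His-tagged ERG Ets domain (1 uM in the protein solution; 300mM KCl, 50mM Tris-HCl, 1mM EDTA, 1mM DTT, pH 7.5) received compound, then a probe mix of 5 nM fluorescein-DNA and 100nM Texas-615-DNA. Fluorescence polarization was read for both dyes.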
PTAP TSG101 blk: blocks PTAP/TSG101 interaction to inhibit HIV-1 budding; Fluorescence polarization, FITC-PTAP peptide / Tsg101 binding; Potency, µM (titrated, usually from 115 µM), for inactives: at the highest dose activity change, negative = inhibition, usual class: inhibitors; 340,000 tested, under 10 active; AID 493005; active = well fitted inhibition curve with a large enough effect in the main read-out, with a control signal flat, not every such curve was filed as active; inconclusive = small, poorly fitted or top-dose-only effect, or effect the other way, or a change in a side signal; inactive = no such curve, though single readings can be large or run the other way; note: potency is the fitted concentration of half-maximal effect; % of control where 0% means no effect
Target sequence (Q99816 whole entry, looked up): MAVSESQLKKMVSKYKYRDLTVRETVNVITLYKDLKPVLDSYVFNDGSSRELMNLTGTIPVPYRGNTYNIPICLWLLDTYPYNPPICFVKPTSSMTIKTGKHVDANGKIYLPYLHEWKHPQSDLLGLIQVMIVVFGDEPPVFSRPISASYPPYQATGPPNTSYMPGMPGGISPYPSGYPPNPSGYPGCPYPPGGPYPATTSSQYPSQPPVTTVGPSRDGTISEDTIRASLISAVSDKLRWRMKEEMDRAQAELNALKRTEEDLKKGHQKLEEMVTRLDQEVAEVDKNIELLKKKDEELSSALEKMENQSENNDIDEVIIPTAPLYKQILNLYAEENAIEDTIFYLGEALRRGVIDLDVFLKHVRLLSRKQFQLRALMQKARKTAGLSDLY
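Compounds were pin-transferred onto Tsg101 binding domain (10 uM final) in HEPES pH 7.5 buffer, then FITC-PTAP peptide was added at 50 nM final. After 20 min at RT, polarization reported peptide displacement across a qHTS concentration series.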
Resorufin autofl: interferes with resorufin fluorescence in IDH1 counter-screen; AID 623980; shares compounds with mIDH1 inhibitor; 750 tested, under 10 active; inhibition of signal, % at 51.2 µM; Resorufin detection reagent fluorescence interference, cell-free;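 note: 0% = wells with normal resorufin and full inhibition = wells lacking resorufin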
IDH1 WT: wild-type IDH1 (human) inhibition counterscreen | shares compounds with mIDH1 inhibitor | WT IDH1 enzyme, NADPH diaphorase/resazurin fluorescence | Potency, µM (series often up to 115 µM), for inactives: at the top dose activity change, negative = inhibition, usual class: inhibitors | 750 compounds, 9% hits | AID 623995;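 note: potency is the fitted concentration of half-maximal effect; 0% = full WT IDH1 enzyme control and full inhibition = no enzyme wells; nearly all actives have a fitted effect of over 55% in size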
mIDH1 confirm: confirmation of human mutant IDH1 inhibitors; shares compounds with mIDH1 inhibitor; IDH1 R132H enzyme, NADPH diaphorase/resazurin fluorescence; Potency, µM (top dose mostly 76.6 µM), for inactives: at the highest dose activity change, negative = inhibition, usual class: inhibitors; 750 compounds, 83% hits; note: potency is the fitted concentration of half-maximal effect; nearly all actives have a fitted effect of over 50% in size
* marks the source's active call; other numbers are inactive results; ? = inconclusive; / = not tested or not shown. Only some compounds are listed: those with a hit (about 0.18% of all), similar ones and a draw of the others. Unless noted, calls come from the whole dose curve; as a rule, active = well fitted curve in the direction sought with a large enough effect; inconclusive = small, poorly fitted or top-dose-only effect, or another doubt; inactive = no such curve, though single readings can be large; an effect the other way counts as inactive or inconclusive.

SMILES	Anesthetic bind	mIDH1 inhibitor	ERG-DNA inh	PTAP TSG101 blk	Resorufin autofl	IDH1 WT	mIDH1 confirm
C/C(=N\NC(N)=S)c1cc(-c2ccccc2)c(-c2ccccc2)s1	42.3%	?	-6.3%	-2.3%	0.0	1.0%	?
COCC(C)OC(=O)C(C#N)c1nc2ccccc2nc1N1CCN(Cc2ccccc2)CC1 (centres undefined)	3.8%	6.7%	0.1%	-3.3%	/	/	/
COc1cc(NS(=O)(=O)c2ccc(NC(=S)NC(=O)/C=C/c3ccc(F)cc3)cc2)ncn1	41.7%	6.56µM*	-7.5%	-5.7%	-7.7	11.2µM*	1.41µM*
CCOC(=O)c1ccc(N2C(=O)c3n[nH]c(C)c3C2c2ccc(CC)cc2)cc1 (centres undefined)	-12.3%	?	2.3%	/	0.4	1.4%	?
COc1cc(C2C(C#N)=C(N)N(c3sc4c(c3C#N)CCCC4)C3=C2C(=O)CC(C)(C)C3)cc(OC)c1OC (centres undefined)	-15.5%	?	-5.0%	-4.0%	5.7	7.3%	7.94µM*
CN(C)c1ccc(/C=C/c2ccc3ccccc3[n+]2C)cc1	-10.8%	9.0%	?	7.6%	/	/	/
COc1cc2c(C#CCCO)c(-c3ccsc3)oc(=O)c2cc1OC	/	-8.8%	-2.3%	0.9%	/	/	/
CC(=O)Nc1cnn(Cc2ccc(Br)cc2)c1	7.7%	-3.0%	5.3%	-3.5%	/	/	/
Cc1c(C(=O)N2CCc3ccccc3C2)oc2ccccc12	-22.6%	7.6%	1.3%	-8.9%	/	/	/
CC(=O)NS(=O)(=O)c1ccc(N=c2ssc3c2-c2cc(C)ccc2NC3(C)C)cc1	-8.0%	?	1.0%	-1.5%	2.2	3.9%	44.7µM*
O=c1[nH]c(/C=C/c2cccc([N+](=O)[O-])c2)c([N+](=O)[O-])c(=O)[nH]1	-4.4%	44.7µM*	3.7%	0.0%	3.9	-16.1%	31.6µM*
COc1cc(NC(=O)c2nc(-c3ccncc3)no2)cc(OC)c1OC	0.8%	-12.7%	0.8%	/	/	/	/
Cc1ccc2nc3c(nc2c1C)C(O)=C3O	4.9%	?	-1.7%	-0.7%	-5.8	62.8%	44.7µM*
CCN1C(=O)CC(Sc2ccccc2C(=O)O)C1=O (centres undefined)	-7.5%	4.9%	10.0%	-0.3%	/	/	/
c1cc(-c2sc(-c3ccncc3)c(-c3ccncc3)c2-c2ccncc2)ccn1	2.3%	?	2.0%	-6.5%	0.2	?	28.2µM*
Cc1cccc(N2CCN(S(=O)(=O)c3ccc4c(c3)NC(=O)C(C)S4)CC2)c1C (centres undefined)	-13.0%	-1.6%	0.1%	-10.6%	/	/	/
O=C1c2[nH]nc(-c3ccccc3O)c2C(c2cccc(Br)c2)N1Cc1ccncc1 (centres undefined)	-11.1%	?	3.4%	/	-2.6	-2.8%	25.1µM*
Cc1cc(C)c(-c2n[nH]c3c2C(c2ccccc2F)N(Cc2ccco2)C3=O)c(O)c1 (centres undefined)	?	?	-3.8%	/	-7.8	7.0%	?
CCOC(=O)c1ccc(N2C(=O)c3n[nH]c(C)c3C2c2cccc(Br)c2)cc1 (centres undefined)	51.5%	?	8.0%	/	-7.5	-1.4%	25.1µM*
Cc1nn(CCc2nn[nH]n2)c2nc(-c3ccc(C4CCCCC4)cc3)cc(C(F)(F)F)c12	-16.6%	52.1µM*	-2.9%	-5.4%	-14.0	50.1µM*	39.8µM*
CCCCC[C@@H]1C=C(C(=O)O)[C@H](c2ccc(F)cc2)N1S(=O)(=O)c1ccc(C)cc1	/	-8.4%	3.5%	-5.3%	/	/	/
O=C(CC1(O)C(=O)N(Cc2ccc3c(c2)OCO3)c2ccccc21)c1ccccc1 (centres undefined)	?	2.4%	-6.5%	-8.9%	/	/	/
